Test [1] can be described thus: NS1 protein of Zika virus - qHTS assay to identify small molecule inhibitors in human HEK 293 cells (AID 1347053). Note: series mostly up to about 46 µM; nearly all actives have a fitted effect of over 55% in size. In short, it runs like this: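 Compound-treated (1 h pre-infection) HEK 293 cells infected with ZIKV MR766, MOI = 0.5; after 24 h at 37 C, NS1 read by TR-FRET; data normalized to uninfected and infected controls.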
The nature of test [2]: qHTS of pediatric cancer cell lines to identify multiple opportunities for drug repurposing: Primary screen for TC32 cells (AID 1347089). Note: nearly all actives have a fitted effect of over 60% in size. Note: potency is the fitted concentration of half-maximal effect. In short, it runs like this: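 In the primary qHTS, MIPE compounds were tested at 11 concentrations (0.78 nM to 46 µM) and NPC compounds at 8 (0.59 nM to 46 µM) on TC32 cells for 48 h. CellTiter-Glo luminescence gave viability.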
In general terms: In qHTS, concentration-response curves come from the screen itself.

Test [3] in a line: qHTS of pediatric cancer cell lines to identify multiple opportunities for drug repurposing: Primary screen for SJ-GBM2 cells (AID 1347091). Note: potency is the fitted concentration of half-maximal effect. The essentials: (§1)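 Eight- or eleven-point concentration series, 48 h treatment at 37 degrees C in growth media; readout CellTiter-Glo luminescence. Potency and efficacy were taken from the concentration-response curves.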
The nature of test [4]: qHTS of pediatric cancer cell lines to identify multiple opportunities for drug repurposing: Primary screen for A673 cells (AID 1347092). Note: nearly all actives have a fitted effect of over 45% in size. Note: potency is the fitted concentration of half-maximal effect. In short, it runs like this:
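48 h compound exposure, A673, 500-1,000 cells/well, 37 degrees C/5% CO2. MIPE: 11-point, 0.78 nM-46 µM; NPC: 8-point, 0.59 nM-46 µM (final). Readout CellTiter-Glo luminescence after 15 min RT.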

Test [5] in a line: qHTS of pediatric cancer cell lines to identify multiple opportunities for drug repurposing: Primary screen for SK-N-MC cells (AID 1347093). Note: potency is the fitted concentration of half-maximal effect. The essentials: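 Metabolically active cells were quantified by ATP-dependent luminescence (CellTiter-Glo, 15 min at room temperature) following 48 h treatment. Cells had been plated at 500-1,000 per well and settled for 5 h beforehand.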

Test [6] can be described thus: qHTS of pediatric cancer cell lines to identify multiple opportunities for drug repurposing: Primary screen for BT-37 cells (AID 1347094). Note: potency is the fitted concentration of half-maximal effect. In short, it runs like this:
(§2)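 Plated cells (500-1,000 per well, growth media) were allowed to settle for 5 hours, treated with compound dilutions for 48 hours, then lysed with CellTiter-Glo for 15 min at room temperature before luminescence reading.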

Test [7] is described as follows: qHTS of pediatric cancer cell lines to identify multiple opportunities for drug repurposing: Primary screen for NB-EBc1 cells (AID 1347095). The essentials:
as §2

Test [8] is described as follows: qHTS of pediatric cancer cell lines to identify multiple opportunities for drug repurposing: Primary screen for U-2 OS cells (AID 1347096). Note: nearly all actives have a fitted effect of over 50% in size. Note: potency is the fitted concentration of half-maximal effect. The essentials:
(§3)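 Cells (500-1,000/well) in growth media were settled 5 h at 37 degrees C, then given compounds for 48 h. Viability was read as CellTiter-Glo luminescence. Primary runs used MIPE at 11 points (0.78 nM-46 µM) and NPC at 8 points (0.59 nM-46 µM); follow-ups used 11 points.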

Test [9] in a line: qHTS of pediatric cancer cell lines to identify multiple opportunities for drug repurposing: Primary screen for Saos-2 cells (AID 1347097). Note: nearly all actives have a fitted effect of over 40% in size. Note: potency is the fitted concentration of half-maximal effect. The essentials:
as §2

Test [10] can be described thus: qHTS of pediatric cancer cell lines to identify multiple opportunities for drug repurposing: Primary screen for SK-N-SH cells (AID 1347098).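 Note: DMSO served as neutral control and bortezomib at 2.3 µM as positive control; nearly all actives have a fitted effect of over 65% in size.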 The essentials: (§4)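 Cells (500-1,000/well) rested 5 h, then received compounds for 48 h; metabolically active cells were measured by CellTiter-Glo luminescence. Final concentrations spanned up to 46 µM (MIPE, 11-point) or 0.59 nM-46 µM (NPC, 8-point) in primary screens, 11-point in follow-ups.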

A short description of test [11]: qHTS of pediatric cancer cell lines to identify multiple opportunities for drug repurposing: Primary screen for NB1643 cells (AID 1347099). Note: nearly all actives have a fitted effect of over 50% in size. The essentials: as §2
Test [12] can be described thus: qHTS of pediatric cancer cell lines to identify multiple opportunities for drug repurposing: Primary screen for LAN-5 cells (AID 1347100). Note: potency is the fitted concentration of half-maximal effect. In short, it runs like this: as §3
The nature of test [13]: qHTS of pediatric cancer cell lines to identify multiple opportunities for drug repurposing: Primary screen for BT-12 cells (AID 1347101). Note: nearly all actives have a fitted effect of over 25% in size. Note: potency is the fitted concentration of half-maximal effect. The essentials:
as §4

Test [14] can be described thus: qHTS of pediatric cancer cell lines to identify multiple opportunities for drug repurposing: Primary screen for DAOY cells (AID 1347090). Note: series mostly up to about 46 µM; nearly all actives have a fitted effect of over 55% in size. The essentials:
as §1

The structures appear in SMILES notation. Records with an inconclusive call do not appear. Values without a mark were called inactive. Activity calls are given as the source filed them. Calls come from the whole dose curve; as a rule, active = well fitted curve in the direction sought with a large enough effect; inconclusive = small, poorly fitted or top-dose-only effect, or another doubt; inactive = no such curve, though single readings can be large; an effect the other way counts as inactive or inconclusive.

On to `Cn1c(=O)c2c(ncn2CC2OCCO2)n(C)c1=O`, for which the Potency entry in test [1], in test [2], in [3], in [4], in test [5] and in test [6] was “inactive” throughout. The Potency entry in [7], in test [8], in test [9], in test [10], in [11] and in [12] was “inactive” in each case. In addition, the Potency entry in test [13] is “inactive”.
As to `O=C1OC(OC(=O)c2cccnc2Nc2cccc(C(F)(F)F)c2)c2ccccc21` (centres undefined), the Potency result in test [1], in [2], in [14], in [3], in [6] and in [7] was “inactive” in each case. Besides, the Potency result in [8], in test [9], in test [10], in test [11], in test [12] and in test [13] was “inactive” in each case.
As to `O=C(O)[C@H](O)c1ccccc1`, the Potency result in test [1], in test [2], in test [3], in test [4], in test [5] and in [7] was “inactive” in each case. The Potency result in test [8], in test [9], in test [10], in [11], in test [12] and in test [13] was “inactive” in each case.
In the case of `Nc1ccc(S(=O)(=O)Nc2nccs2)cc1`, the Potency entry in test [1], in [2], in test [3], in test [5], in test [6] and in [7] was “inactive” each time. For the same compound, the Potency result in [8], in test [9], in test [10], in test [11], in test [12] and in [13] was “inactive” in each case.
On to `COc1ccc2[nH]c(S(=O)Cc3ncc(C)c(OC)c3C)nc2n1` (centres undefined), for which the Potency entry in test [1], in test [2], in test [3], in [4], in test [5] and in test [6] was “inactive” in each case. Further, the Potency entry in test [7], in test [8], in test [9], in test [10], in test [11] and in test [12] was “inactive” in each case. Also, the Potency entry in test [13] was “inactive”.
Consider `C[C@@H]1C[C@H]2[C@@H]3C[C@H](F)C4=CC(=O)C=C[C@]4(C)[C@@]3(F)[C@@H](O)C[C@]2(C)[C@@]1(O)C(=O)CO`, for which the Potency entry in [1], in test [2], in [3], in [4], in [5] and in test [6] was “inactive” each time. Besides, the Potency result in test [7], in test [8], in test [9], in test [10], in test [11] and in [12] was “inactive” each time. Further, in test [13], the Potency entry is “inactive”.
`CC(O)COc1ccccc1` (centres undefined): the Potency entry in [1], in test [2], in test [3], in test [7], in [8] and in test [10] was “inactive” each time. The Potency entry in test [12] and in [13] was “inactive” throughout.
Consider `CC(=O)Oc1ccc(C2(c3ccc(OC(C)=O)cc3)C(=O)Nc3ccccc32)cc1`, for which the Potency entry in [1], in test [2], in test [14], in test [3], in test [6] and in test [7] was “inactive” throughout. Further, the Potency entry in test [9], in [10], in test [11], in test [12] and in [13] was “inactive” in each case.
`CCCCOC(=O)c1ccc(O)cc1`: the Potency entry in [1], in [2], in test [14], in [3], in [5] and in [6] was “inactive” in each case. In addition, the Potency entry in test [7], in test [10], in test [11] and in test [12] was “inactive” throughout.
Take `CC(=O)O[C@@]12CO[C@@H]1C[C@H](O)[C@@]1(C)C(=O)[C@H](O)C3=C(C)[C@@H](OC(=O)[C@H](O)[C@@H](NC(=O)OC(C)(C)C)c4ccccc4)C[C@@](O)([C@@H](OC(=O)c4ccccc4)[C@H]21)C3(C)C`: the Potency entry in [1] and in [8] was “inactive” throughout. Besides, the figures for the Potency in test [2] and in test [5] were 0.0026 µM (active) and 0.001 µM (active), respectively.
Take `Cc1ncc([N+](=O)[O-])n1CC(O)CCl` (centres undefined): the Potency result in test [1], in test [2], in test [3], in test [4], in test [5] and in test [6] was “inactive” each time. Besides, the Potency entry in test [7], in test [8], in test [9], in test [10], in test [11] and in [12] was “inactive” throughout. Also, in test [13], the Potency entry is “inactive”.
As to `CC[C@@]1(c2ccccc2)NC(=O)N(C)C1=O`, the Potency entry in [1], in test [14], in test [3], in test [4], in test [5] and in [6] was “inactive” throughout. Further, the Potency entry in test [7], in [8], in test [9], in test [10], in test [11] and in test [12] was “inactive” throughout. Moreover, the Potency entry in [13] was “inactive”.
Regarding `OC[C@H]1O[C@@H](O[C@@H]2[C@@H](CO)O[C@](O)(CO)[C@H]2O)[C@H](O)[C@@H](O)[C@H]1O`, the Potency entry in [1], in test [14], in [3], in test [5], in test [6] and in test [7] was “inactive” each time. Moreover, the Potency entry in test [9], in test [10], in test [11], in [12] and in test [13] was “inactive” each time.
On to `C=CCn1c(=O)n([C@@H]2O[C@H](CO)[C@@H](O)[C@H]2O)c2nc(N)[nH]c(=O)c21`, for which the Potency entry in test [1], in test [14], in test [3], in test [5], in test [6] and in test [7] was “inactive” throughout. The Potency entry in test [8], in [9], in test [10], in [11], in test [12] and in [13] was “inactive” throughout.
In the case of `NC(=O)N/N=C/c1ccc([N+](=O)[O-])o1`, the Potency entry in test [1], in test [3], in [5], in test [7], in test [8] and in test [9] was “inactive” in each case. In addition, the Potency entry in test [10], in test [11] and in test [12] was “inactive” each time. In addition, the Potency in [4] was 48.6 µM (active).
With `C[C@]12CC[C@@H]3c4ccc(O)cc4CC[C@H]3[C@@H]1CC[C@@H]2OC(=O)CCC1CCCC1`, the Potency entry in [1], in test [5], in [10] and in [11] was “inactive” each time.
On to `CCn1cc(C(=O)O)c(=O)c2cnc(N3CCNCC3)nc21`, for which the Potency result in [1], in [3], in test [4], in test [5], in test [6] and in test [7] was “inactive” in each case. The Potency result in test [9], in test [10], in test [11], in [12] and in [13] was “inactive” in each case.
On to `Oc1ccc(C(O)CNCCCCCCNCC(O)c2ccc(O)c(O)c2)cc1O` (centres undefined), for which the Potency result in [1], in [3], in test [5], in test [6], in test [7] and in test [9] was “inactive” in each case. In addition, the Potency result in test [10], in test [11] and in test [13] was “inactive” in each case.
Regarding `Cc1cccc(Nc2cc(Cl)nc(SCC(=O)O)n2)c1C`, the Potency result in [1], in test [3], in test [4], in test [5], in test [6] and in test [7] was “inactive” in each case. Besides, the Potency entry in test [8], in test [9], in [10], in [11], in test [12] and in [13] was “inactive” throughout.
Consider `CCN(CC)CCNC(=O)c1c(C)[nH]c(/C=C2\C(=O)Nc3ccc(F)cc32)c1C`, for which the Potency was 8.36 µM (active) in test [2]; 11.9 µM (active) in [3]; 10.6 µM (active) in [4]; 2.37 µM (active) in test [5]; 17.4 µM (active) in test [6]; 21.1 µM (active) in test [8]. Besides, the values for the Potency in [9], in test [12] and in test [13] were 21.1 µM (active), 11.9 µM (active) and 21.9 µM (active), respectively. In [10], the Potency entry is “inactive”.
As to `CCOC(=O)c1ccc(O)cc1`, the Potency result in [1], in [3], in test [5], in [6], in test [7] and in [8] was “inactive” each time. Also, the Potency result in test [9], in test [10], in test [11], in [12] and in [13] was “inactive” throughout.
